PubChem BioAssay (NCI)
This is part of a sample that, as a whole, favours compounds with a hit. Of some 79,000 tested, about 15% had one in any assay. A number with no mark means an inactive call. The source made the active and inactive calls. Rule as the data show it: active = growth inhibition above about 70%; inactive = the rest.

What was measured:
[1] = NCI Yeast Anticancer Drug Screen. Data for the rad50 strain (AID 155);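 also: 0% = growth of vehicle-only cultures of the same strain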; details: S. cerevisiae rad50 strain growth inhibition, active compounds read high
How it was run: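 Yeast carrying a defined DNA repair defect were exposed to test compounds, and growth was compared with vehicle-treated controls to give percent inhibition.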

[2] = NCI Yeast Anticancer Drug Screen. Data for the mec2-1 strain (AID 157); details: S. cerevisiae mec2-1 strain, active compounds read high
How it was run: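 Yeast mec2-1 mutant treated with compound. Readout: growth inhibition vs vehicle controls.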

[3] = NCI Yeast Anticancer Drug Screen. Data for the sgs1 mgt1 strain (AID 161);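 also: 0% = growth of cultures given vehicle only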; details: S. cerevisiae sgs1 mgt1 strain, active compounds read high
How it was run: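 Inhibition of yeast growth, normalised to vehicle-treated controls, is reported for a strain bearing genetic alterations in DNA damage repair.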

[4] = NCI Yeast Anticancer Drug Screen. Data for the cln2 rad14 strain (AID 165);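 also: 0% = growth equal to vehicle treated cultures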; details: S. cerevisiae cln2 rad14 strain, active compounds read high
How it was run: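 cln2 rad14 yeast strain; compound exposure; growth inhibition read vs vehicle controls.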

[5] = NCI Yeast Anticancer Drug Screen. Data for the bub3 strain (AID 167); details: S. cerevisiae bub3 mutant strain, active compounds read high
How it was run: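 Compounds were applied to a genetically altered yeast strain carrying a cell-cycle control defect. Growth inhibition was scored against vehicle-treated controls.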

[6] = NCI Yeast Anticancer Drug Screen. Data for the mlh1 rad18 strain (AID 175); details: S. cerevisiae mlh1 rad18 strain growth inhibition, active compounds read high
How it was run: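 Yeast w/ defined DNA-repair lesions; compound exposure; growth vs vehicle controls → % inhibition.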

[7] = at 5.0 µM (retest, dose inferred, filed as 0.5)
[8] = at 50.0 µM (retest, dose inferred, filed as 5.0)

SMILES | growth inhibition [1, 7] | growth inhibition [1, 8] | growth inhibition ([1]; at 50.0 µM) | growth inhibition [2, 7] | growth inhibition [2, 8] | growth inhibition ([2]; at 50.0 µM) | growth inhibition [3, 7] | growth inhibition [3, 8] | growth inhibition ([3]; at 50.0 µM) | growth inhibition [4, 7] | growth inhibition [4, 8] | growth inhibition ([4]; at 50.0 µM) | growth inhibition [5, 7] | growth inhibition [5, 8] | growth inhibition ([5]; at 50.0 µM) | growth inhibition [6, 7] | growth inhibition [6, 8] | growth inhibition ([6]; at 50.0 µM)
O=C(Cc1nc2ccccc2s1)Nc1ccc2ccccc2c1 | -8% | 99% (active) | 98% (active) | 18% | 99% (active) | 98.5% (active) | 31% | 99% (active) | 97.8% (active) | -1% | 99% (active) | 95.3% (active) | 12% | 99% (active) | 97.8% (active) | 13% | 99% (active) | 97.8% (active)
CCCCCCCCC1(OCCCS(=O)(=O)O)COc2ccccc2OCCOCCOc2ccccc2OC1 | -13% | 87% (active) | 97.9% (active) | -4% | 74% (active) | 87% (active) | -6% | 73% (active) | 97.9% (active) | -4% | 73% (active) | 93.6% (active) | -8% | 80% (active) | 96% (active) | -7% | 87% (active) | 95.2% (active)
Cc1c(N=Nc2c(S(=O)(=O)O)cc3cc(S(=O)(=O)O)c(N=Nc4c(C)n(C)n(-c5ccccc5)c4=O)c(O)c3c2O)c(=O)n(-c2ccccc2)n1C | -20% | -13% | 3.25% | -18% | -31% | 32.8% | -7% | 26% | 4.15% | 7% | 8% | 36.4% | -19% | -11% | -29.4% | 5% | -7% | -6.6%
CC(C)=CCC/C(C)=C/CCC1(C)C=Cc2c(c3ccccc3oc2=O)O1 (configuration not stated) | 28% | 3% | 20.1% | 25% | 15% | 15.2% | 51% | 36% | 57.6% | 37% | 25% | 52.3% | 53% | 28% | 23.1% | 25% | 16% | 76.5% (active)
O=S1(=O)CCN(c2ccccc2CC(c2c[nH]c3ccccc23)c2c[nH]c3ccccc23)CC1 | 29% | 90% (active) | 88.5% (active) | -5% | 73% (active) | 74.8% (active) | 3% | 79% (active) | 87.7% (active) | 5% | 62% | 86.2% (active) | 14% | 89% (active) | 90.6% (active) | 34% | 94% (active) | 91.9% (active)
COC(=O)/C=C1/OC(c2ccccc2)=C(C)C1=O | 6% | 6% | 30.7% | 18% | 18% | 30.7% | 14% | 14% | 48.9% | -6% | -6% | -7.85% | 0% | 0% | 5.8% | 8% | 8% | 42.6%
CN(C)CCCSc1c2ccccc2nc2cccc([N+](=O)[O-])c12 | 2% | 10% | 3.65% | 0% | -1% | -9.4% | -8% | -3% | 7.5% | 12% | 18% | -47.8% | 14% | 8% | -43.5% | 2% | -5% | 20.6%
CCOC(CC)C(O)(c1ccc(N(C)C)cc1)c1ccc(N(C)C)cc1 (configuration not stated) | -2% | 94% (active) | 98.3% (active) | -1% | 69% | 98.2% (active) | 0% | 95% (active) | 98.6% (active) | -3% | 63% | 97.5% (active) | 4% | 88% (active) | 98.7% (active) | 1% | 98% (active) | 98.2% (active)
O=CC(O)C(O)C(O)C(O)C(=O)NCCCCCCCCCCCCNC(=O)C(O)C(O)C(O)C(O)C=O (configuration not stated) | 19% | 22% | 16.4% | 20% | 27% | 12.2% | -20% | -28% | 21.9% | -2% | 18% | 25.2% | -4% | 10% | -6.7% | 20% | 23% | -20.6%
CC1=C(C(=O)Nc2ccc(Cl)c(Cl)c2)C(c2ccco2)C(C(=O)Nc2ccc(Cl)c(Cl)c2)=C(C)N1 | 41% | 41% | 88.7% (active) | 22% | 22% | 87.7% (active) | -4% | -4% | 89.3% (active) | 24% | 24% | 88.2% (active) | 10% | 10% | 89% (active) | 36% | 36% | 87.6% (active)
CCN(CC)CCNc1ccc2ncn3c4c(OC)ccc(=O)c4c(O)c1c23 | 24% | 96% (active) | 25.4% | 9% | 65% | 19.9% | 3% | 54% | 22.6% | -1% | 29% | -1.95% | 9% | 19% | -13.1% | 9% | 83% (active) | 4.65%
COc1ccc(OC)c(C[P+](c2ccccc2)(c2ccccc2)c2ccccc2)c1 | 97% (active) | 96% (active) | 98.7% (active) | 97% (active) | 99% (active) | 98.9% (active) | 97% (active) | 99% (active) | 98.5% (active) | 92% (active) | 99% (active) | 98.8% (active) | 96% (active) | 99% (active) | 99% (active) | 98% (active) | 99% (active) | 99% (active)
CCOc1ccc2c(c1)n([O-])c1cc(Br)ccc1[n+]2=O | 95% (active) | 93% (active) | 22.4% | 49% | 85% (active) | 86.3% (active) | 72% (active) | 95% (active) | 88.2% (active) | 35% | 90% (active) | 49% | 33% | 92% (active) | 78.6% (active) | 91% (active) | 93% (active) | 85.8% (active)
Cc1ccc(Nc2nc3nc[nH]c3c(=O)[nH]2)cc1CO | 2% | 13% | -4.35% | 10% | 2% | -12.4% | -12% | 14% | -0.6% | -2% | -4% | 0% | 2% | -4% | -8.75% | 15% | 7% | 4.8%
Cn1cc(CCC(=O)C2C=CC=CC2=NC(=O)CCCl)c2ccccc21 (configuration not stated) | 11% | 7% | -3.6% | 7% | -6% | 12.8% | -1% | -20% | -4% | 14% | 14% | 14.3% | 11% | 7% | 8.95% | -2% | 1% | -17.1%
C=CCOCCC=O | 7% | 38% | 45.4% | 3% | 5% | 14.2% | 2% | 4% | 36% | 4% | 2% | -20.4% | 4% | -3% | 47.7% | 4% | 11% | 54.6%
CC/C(=N\OC(=O)Nc1ccccc1)c1ccc(OC(=O)Nc2ccccc2)cc1 | 4% | 22% | 60.5% | -7% | 58% | 55% | 2% | 46% | 76.8% (active) | -4% | 7% | 49.6% | 1% | 48% | 33.1% | 2% | 24% | 76.1% (active)
O=C1c2ccccc2C(=O)c2c(OCCOCCO)cccc21 | 6% | 70% (active) | 86.2% (active) | 3% | 18% | 23.9% | 2% | 31% | 18% | -3% | 21% | 24.6% | -6% | 17% | 37.6% | 1% | 65% | 39.6%
Cc1nc(-c2ccc(N=Cc3ccc(N(CCOS(C)(=O)=O)CCOS(C)(=O)=O)cc3)cc2)cs1 | 1% | 46% | 46.5% | -24% | 9% | 7.75% | -2% | 17% | 21.1% | -2% | 33% | -45.7% | -3% | -10% | -2.55% | 12% | 54% | 71.8% (active)
